From PubChem BioAssay
CendR NRP1 mod = modulators of CendR peptide binding to NRP-1, primary screen, biochemical, fluorescence polarization, uHTS | FAM-RPARPAR peptide binding to NRP-1 | Neuropilin-1 (Homo sapiens), O14786 | actives 0.85% (n = 360,000) | inhibition, % at 25 µM;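 active = inhibition or corrected inhibition above about 18%, plus a signal ratio from 0.5 to 1.5, limit read from the data, passing the limit was not always enough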
Target sequence (O14786 whole entry, looked up): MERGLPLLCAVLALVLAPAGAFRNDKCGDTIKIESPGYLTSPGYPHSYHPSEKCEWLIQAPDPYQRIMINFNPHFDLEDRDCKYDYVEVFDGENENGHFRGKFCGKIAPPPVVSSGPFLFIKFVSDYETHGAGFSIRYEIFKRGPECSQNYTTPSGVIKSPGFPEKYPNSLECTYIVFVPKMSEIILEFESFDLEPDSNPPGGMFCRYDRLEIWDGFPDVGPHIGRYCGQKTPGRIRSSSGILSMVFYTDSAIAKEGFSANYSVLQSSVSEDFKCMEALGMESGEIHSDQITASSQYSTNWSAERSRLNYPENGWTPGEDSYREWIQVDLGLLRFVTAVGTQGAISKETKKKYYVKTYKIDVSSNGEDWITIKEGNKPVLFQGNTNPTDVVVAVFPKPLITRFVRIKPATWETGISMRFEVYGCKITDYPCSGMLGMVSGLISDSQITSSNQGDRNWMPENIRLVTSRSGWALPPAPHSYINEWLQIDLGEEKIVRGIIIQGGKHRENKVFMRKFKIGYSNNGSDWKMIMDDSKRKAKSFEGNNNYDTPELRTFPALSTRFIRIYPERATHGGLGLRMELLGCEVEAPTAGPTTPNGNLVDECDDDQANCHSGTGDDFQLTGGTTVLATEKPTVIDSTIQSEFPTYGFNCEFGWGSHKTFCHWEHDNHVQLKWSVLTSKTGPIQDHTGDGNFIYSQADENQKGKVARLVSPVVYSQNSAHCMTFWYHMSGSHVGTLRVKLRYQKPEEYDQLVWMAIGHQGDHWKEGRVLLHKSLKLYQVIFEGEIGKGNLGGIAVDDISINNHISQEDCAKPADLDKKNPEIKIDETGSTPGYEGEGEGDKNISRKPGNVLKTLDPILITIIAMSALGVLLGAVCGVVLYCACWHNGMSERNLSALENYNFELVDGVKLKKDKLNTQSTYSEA
proKLK7 act = proKLK7 zymogen activators, primary screen, biochemical, fluorescence intensity. Kallikrein-7 (Homo sapiens), P49862. purified proKLK7, EDANS-DABCYL substrate fluorescence; 100% is mature enzyme control, 0% vehicle. activation, % at 7 µM. actives 0.9% (n = 370,000). AID 652039, 2013;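 active = activation above the mean of all tested compounds plus 3 SD, computed per campaign excluding outliers beyond control limits, cut at about 13% in these data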
ADAM10 inh = human ADAM10 inhibitors, primary screen, biochemical, QFRET, HTS | Disintegrin and metalloproteinase domain-containing protein 10 (Homo sapiens), O14672 | recombinant ADAM10, EDANS/DABCYL FRET peptide cleavage, 3 h | inhibition, % at 7 µM | actives 0.62% (n = 370,000) | AID 720582, 2013;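 active = inhibition above a per-campaign cutoff equal to the mean of compounds falling between control-based bounds plus 3 SD, cut at about 20% in these data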;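 note: 0% = DMSO wells while the 100% control is not disclosed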
HGIII-sPLA2 inh = human group III sPLA2 inhibitors, primary screen, biochemical, QFRET, BODIPY PC-A2 liposome substrate; Group 3 secretory phospholipase A2 (Homo sapiens), Q9NZ20; QFRET BODIPY PC-A2 liposome hydrolysis, fluorescence; inhibition, % at 12.2 µM; actives 0.56% (n = 370,000);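 active = inhibition above mean plus 3 SD of compounds lying within the high and low control bounds, cut at about 19% in these data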;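 note: 0% = median of test compound wells and 100% = no enzyme DMSO wells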
ADAM17 inh = ADAM17 inhibitors, primary screen, biochemical, QFRET; Disintegrin and metalloproteinase domain-containing protein 17 (Homo sapiens), P78536; recombinant ADAM17, EDANS/DABCYL FRET peptide cleavage; actives 0.83% (n = 370,000); inhibition, % at 6.95 µM;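 active = inhibition above the mean of compounds lying between control limits plus 3 SD, set per campaign, cut at about 8.5% in these data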;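 note: 0% = DMSO-only wells as the low control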
sPLA2 confirm = human group III sPLA2 inhibitors, confirmation, biochemical, QFRET, triplicate; shares compounds with HGIII-sPLA2 inh; recombinant hGIII-sPLA2, BODIPY PC-A2 QFRET fluorescence; inhibition, % at 12.2 µM; actives 34% (n = 2,000);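 active = mean inhibition across triplicates above the hit cutoff set in the earlier primary screen, cut at about 19% in these data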;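 note: 0% = enzyme with DMSO and 100% = DMSO wells lacking enzyme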
535nm interf = 535nm fluorescence optical interference, confirmation, artefact control for HGIII-sPLA2 inhibitor project, biochemical, QFRET; BODIPY FL product fluorescence interference; inhibition, % at 12.2 µM; shares compounds with HGIII-sPLA2 inh; actives 8.5% (n = 2,000);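 active = average inhibition above the solvent-only control mean plus 3 SD, cut at about 6% in these data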;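 note: 0% = DMSO with substrate plus product and 100% = DMSO with substrate alone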
BODIPY interf DR = 535nm fluorescence optical interference, dose response, artefact control for HGIII-sPLA2 inhibitor project, biochemical, QFRET; shares compounds with HGIII-sPLA2 inh; BODIPY FL product fluorescence interference, cell-free; AID 743455, 2014; IC50, µM; 240 tested, under 10 active;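 active = IC50 at or below 10 µM; inactive = IC50 above 10 µM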
The depositor's hits bear a star; i = inactive; · = no result shown. A selection: hits, their analogues and other compounds. The true share with any hit is near 3.4%.

SMILES | CendR NRP1 mod | proKLK7 act | ADAM10 inh | HGIII-sPLA2 inh | ADAM17 inh | sPLA2 confirm | 535nm interf | others
C[C@H]1Cn2nnc(-c3ccccc3)c2Cn2c3ccccc3c(=O)n21 | · | 1 | -189 | 3 | -49 | · | ·
CCCCNC(=O)C[C@H]1C[C@@]2(C(=O)OC)C(=C[C@H](C(C)C)O[C@@H]2C2CC2)N(CCC2=CCCCC2)C1=O | · | 1 | 6 | 0 | 1 | · | ·
COC(=O)C(C(=O)OC)[C@H]1C=C[C@@H](C(=O)NS(=O)(=O)c2ccc(C)cc2)N(C(C)=O)C1 | · | 0 | -5 | 5 | 0 | · | ·
CN1Cc2nnn(Cc3ccccc3)c2-c2cc(N3CCCCC3)ccc2S1(=O)=O | · | -1 | -166 | 0 | -59 | · | ·
O=C(OC12CCCN(C1)/C(=C/c1ccccc1)C2)C1CCCCC1 (centres undefined) | · | 0 | -20 | 9 | -3 | · | ·
CCC1(CC)Cc2ccccc2C(CC(=O)N2CCOCC2)=N1 | 20 | 0 | 9 | 20* | 7 | 19 | -10
O=C1C(=O)N(Cc2ccc(-c3ccc(Cl)nc3)cc2)c2ccc(OC(F)(F)F)cc21 | · | · | -8 | 25* | -4 | 32* | -2 | BODIPY interf DR=>122
COC(=O)C1CN(Cc2cn(Cc3ccc(C)cc3)nn2)CCS(=O)(=O)N1Cc1ccc(F)cc1 (centres undefined) | · | 0 | 7 | -11 | 1 | · | ·
COc1ccc(-c2c(C(=O)c3ccccc3)[nH]c(N)c2C(=O)c2ccccc2)cc1OC | -13 | 0 | 0 | 20* | 1 | 9 | -8
COc1ccc2c(c1)OC[C@H]1[C@H]2N2C(=O)c3cc(F)ccc3NC(=O)[C@@]2(C)[C@H]1c1ccccc1 | -12 | -1 | -23 | 35* | -8 | 7 | -4
CCOc1ccc(C(=O)Nc2nncs2)cc1OCC | 3 | 0 | -3 | 22* | 0 | -2 | 1
CC1CCCN(C(=O)CCCNC(=O)c2ccc(Cl)cc2)C1 (centres undefined) | 15 | 0 | -8 | -1 | -2 | · | ·
Cc1cc(C)c2c(c1)/C(=N/Nc1ccc(S(N)(=O)=O)cc1[N+](=O)[O-])CCC2 | 2 | 0 | -3 | 20* | -6 | 9 | 7.5*
Nc1[nH]c(C(=O)c2ccccc2)c(-c2ccc(F)cc2)c1C(=O)NCc1ccccc1 | -1 | 0 | 0 | 0 | -2 | · | ·
C=CCN1[C@H](C#N)[C@@H](c2ccc(C#Cc3ccccc3OC)cc2)[C@H]1CO | · | 1 | -74 | 4 | -22 | · | ·
CCC(=O)Nc1ccc(C(=O)NCc2ccccn2)cc1 | 10 | 0 | -13 | 20* | -4 | -1 | -2
CCn1c(-c2nn(C)c(C)c2Cl)n[nH]c1=S | 4 | -1 | -2 | -1 | 0 | · | ·
O=C1CCCc2nc3c(cc21)C(O)Oc1c-3ccc2ccccc12 (centres undefined) | 1 | -2 | -25 | -6 | -9 | · | ·
Cc1cccc(C)c1NC(=O)c1cccc2c1-c1ccccc1C2=O | -7 | 0 | -2 | 22* | 2 | 4 | -5
COc1ccc(-c2cc3nnc(-c4ccccc4)nc3s2)cc1 | 7 | 0 | -4 | 5 | -2 | · | ·
CCCCN(CCCC)C(=S)NC(=O)c1ccccc1Cl | 8 | 0 | 3 | 30* | -2 | 11 | -1
CCCC1CCC2(CC1)CCC2OC(=O)Nc1c(OC)cccc1OC (centres undefined) | · | · | -2 | 11 | -3 | · | ·
CCOc1ccc(OCC)c(NC(=O)CCCN2C(=S)NC(C)(C)CC2C)c1 (centres undefined) | 7 | 0 | 7 | 25* | -1 | 24* | -13
COC(=O)c1ccc(C(=O)OC)c(NC(=S)N2CCC(C)CC2)c1 | 4 | 3 | i | 22* | -210 | 7 | -6
COc1ccc2c(c1)CCC/C2=N\NC(=O)c1ccoc1C | 9 | -1 | -5 | 21* | -3 | 12 | -5
SMILES | CendR NRP1 mod | proKLK7 act | ADAM10 inh | HGIII-sPLA2 inh | ADAM17 inh | sPLA2 confirm | 535nm interf | others
CC[C@@]12C(=O)N(c3ccccc3)C(=O)N1[C@H](c1cccc(C)c1)[C@@H]1C(=O)N(Cc3ccccc3)C(=O)[C@@H]12 | -2 | 1 | 14 | -11 | 4 | · | ·
CC(C)(C)c1ccc(S(=O)(=O)N2CCCC2C(=O)N2CCc3ccccc3C2)cc1 (centres undefined) | · | 0 | 4 | -2 | 5 | · | ·
COc1ccc2nc(Nc3nc4cc5c(cc4s3)OCO5)sc2c1 | 7 | -5 | -179 | 23* | -49 | 37* | 5 | BODIPY interf DR=>122
Cc1ccc2c(c1)C(=O)C(=O)N2Cc1ccc(C(F)(F)F)cc1 | -2 | 0 | -11 | 30* | -2 | 26* | 3
Cc1ccc(C(=O)C2CCN(CC(=O)N(C)C3CCCCC3)CC2)cc1 | · | 0 | 2 | 11 | -4 | · | ·
COc1cc(C=NCC2OCCc3ccccc32)cc(OC)c1 (centres undefined) | -15 | -1 | -11 | 20* | -4 | 0 | -4
COc1ccc(-n2c(SCC(=O)NCC3CCCO3)nnc2-c2ccncc2)cc1 (centres undefined) | · | 0 | 2 | -4 | 2 | · | ·
Nc1nc(N)c2cc(CNc3ccc(Cl)c(Cl)c3)ccc2n1 | 4 | 1 | -66 | 23* | -22 | 11 | -14
CCCCNC(=S)Nc1ccc2cn[nH]c2c1 | 15 | -1 | 2 | 21* | -3 | 6 | -1
Cc1ccc(CNC(=O)O[C@H]2CC[C@@]34CCCN3C(=O)CCC[C@H]4C2)cc1 | · | · | 6 | 3 | -2 | · | ·
Cc1cnn(CCC(=O)NNC(=S)NCC(C)C)c1 | -1 | 0 | 0 | 22* | -3 | 8 | -2
C[C@@H]1ON(C)[C@H]2C[C@H]3c4cc(N5CCCCC5)ccc4CCN3C[C@@H]12 | · | 0 | -6 | 4 | -4 | · | ·
CS(=O)(=O)N1CCN(c2nc3ccc(Cl)cc3s2)CC1 | 9 | 0 | 1 | 23* | 0 | -3 | -7
C[C@@]12C[C@@H]3C(=O)N(Cc4ccccc4)CC(=O)N3[C@@H]1N(S(=O)(=O)c1ccccc1)c1ccccc12 | · | 0 | -7 | -2 | 1 | · | ·
CCOC(=O)N1CCC(NC(=O)c2ccc3c(c2)N(Cc2ccc(C)cc2)CCS3)CC1 | 1 | -12 | -253 | 2 | -49 | · | ·
O=S(=O)(O)c1cc(O)c(N=Nc2ccc(O)cc2O)c2ccccc12 | 38 | 2 | -20 | 23* | -3 | 19 | 4
